Several values for one entry are separate records, joined by “and”; a condition that tells them apart may be missing. Identical values can stand only once. Records with an inconclusive call do not appear. A call without a number means that no potency is given here. Values without a mark were called inactive. Activity calls are given as the source filed them. Calls follow the shape of the dose curve; as a rule, active = well fitted curve in the direction sought with a large enough effect; inconclusive = small, poorly fitted or top-dose-only effect, or another doubt; inactive = no such curve, though single readings can be large; an effect the other way counts as inactive or inconclusive.
Assays:
NIH3T3 [1] = assay: Cytotoxic Profiling of Annotated Libraries Using Quantitative High-Throughput Screening (AID 1296008); conditions: Five cell lines viability, CellTiter-Glo ATP luminescence, 48-72 h; max response: active compounds read low; also: nearly all actives have a fitted effect of over 60% in size
How it was run: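 Compounds were pin-transferred onto cells and incubated 48 or 72 hr at 37 degree Celsius, 95% humidity. CellTiter-Glo was added, plates sat 10 min at room temperature, then ATP-coupled luminescence was imaged as the viability read-out.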

MCC-13 = assay: qHTS assay to identify novel small-molecules to repurpose for Merkel cell carcinoma treatment (AID 1296009); conditions: MCC and control cell lines, CellTiter-Glo viability, 72 h; series mostly up to 46 µM; also: nearly all actives have a fitted effect of over 60% in size
How it was run: (§1)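 Cells exposed to NPC (8-point) and MIPE (11-point) compound dilutions for 72 hr at 37 degree celsius; viability read by CellTiter-Glo luminescence, normalized to no-cell and DMSO in-plate controls.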

MKL-1 = assay: as above; conditions: MCC and control cell lines, CellTiter-Glo viability, 72 h; series mostly up to 46 µM
How it was run: as §1

MKL-2 = assay: as above; conditions: MCC and control cell lines, CellTiter-Glo viability, 72 h; series mostly up to 46 µM
How it was run: as §1

NIH3T3 [2] = assay: as above; conditions: MCC and control cell lines, CellTiter-Glo viability, 72 h; at 44.8 µM (top of the series)
How it was run: as §1

WaGa = assay: as above; conditions: MCC and control cell lines, CellTiter-Glo viability, 72 h; series mostly up to 46 µM
How it was run: as §1

C33A = assay: Primary qHTS to identify gynecologic anti-cancer compounds using libraries of approved drugs and bioactive compounds (AID 1345084); conditions: Gynecologic cancer cell panel viability, ATPlite luminescence, 48 h; series mostly up to 57.5 µM; also: nearly all actives have a fitted effect of over 55% in size
How it was run: (§2)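 Cells, 1,000 per well, plated 16 h, then exposed 48 h at 37 C to compounds. Viability by ATPlite luminescence after 15 min at room temperature.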

CAOV3 = assay: as above; conditions: Gynecologic cancer cell panel viability, ATPlite luminescence, 48 h; series mostly up to 57.5 µM
How it was run: as §2

CASKI = assay: as above; conditions: Gynecologic cancer cell panel viability, ATPlite luminescence, 48 h; series mostly up to 57.5 µM
How it was run: as §2

Es-2 = assay: as above; conditions: Gynecologic cancer cell panel viability, ATPlite luminescence, 48 h; series mostly up to 57.5 µM
How it was run: as §2

HeLa = assay: as above; conditions: Gynecologic cancer cell panel viability, ATPlite luminescence, 48 h; series mostly up to 57.5 µM
How it was run: as §2

Hek293T = assay: as above; conditions: Gynecologic cancer cell panel viability, ATPlite luminescence, 48 h, control line for the selectivity index; series mostly up to 57.5 µM
How it was run: as §2

JEG-3 = assay: as above; conditions: Gynecologic cancer cell panel viability, ATPlite luminescence, 48 h; series mostly up to 57.5 µM
How it was run: as §2

OV90 = assay: as above; conditions: Gynecologic cancer cell panel viability, ATPlite luminescence, 48 h; series mostly up to 57.5 µM
How it was run: as §2

PA-1 = assay: as above; conditions: Gynecologic cancer cell panel viability, ATPlite luminescence, 48 h; series mostly up to 57.5 µM
How it was run: as §2

MCC-26 = assay: qHTS assay to identify novel small-molecules to repurpose for Merkel cell carcinoma treatment (AID 1296009); conditions: MCC and control cell lines, CellTiter-Glo viability, 72 h; series mostly up to 46 µM; also: nearly all actives have a fitted effect of over 60% in size
How it was run: as §1

UISO = assay: as above; conditions: MCC and control cell lines, CellTiter-Glo viability, 72 h; series mostly up to 46 µM
How it was run: as §1

HACAT = assay: as above; conditions: MCC and control cell lines, CellTiter-Glo viability, 72 h; at 44.8 µM (top of the series) unless noted
How it was run: as §1
Potency is read from the fitted curve at half-maximal effect.

Row | Structure (SMILES) | outcome (NIH3T3 [1]) | Potency (MCC-13) | Potency (MKL-1) | Potency (MKL-2) | outcome (NIH3T3 [2]) | Potency (WaGa) | Potency (C33A) | Potency (CAOV3) | Potency (CASKI) | Potency (Es-2) | Potency (HeLa) | Potency (Hek293T) | Potency (JEG-3) | Potency (OV90) | Potency (PA-1) | Potency (MCC-26) | max response (NIH3T3 [1]) | Potency (UISO) | Potency (NIH3T3 [1]) | outcome (HACAT)
1 | COc1cc(C)nc(-n2nc(C)cc2OC)n1 | inactive | inactive | inactive | inactive | inactive | inactive | inactive | inactive | inactive | inactive | inactive | inactive | inactive | inactive | inactive |  |  |  |  | 
2 | CC[C@]12CCCN3CCc4c(n(c5ccccc45)C(=O)C1)[C@@H]32 |  |  |  |  |  |  | inactive |  |  | inactive |  |  | inactive | inactive | 20 µM (active) |  |  |  |  | 
3 | Oc1ccc(Cl)cc1Cc1cc(Cl)ccc1O |  |  | 23.7 µM (active) | 11.9 µM (active) |  |  |  |  | inactive | inactive | inactive | inactive | inactive | inactive | inactive | inactive |  |  |  | 
4 | CN(CCCN1c2ccccc2CCc2ccccc21)CC(=O)c1ccc(Cl)cc1 |  | inactive | inactive |  |  |  | inactive | inactive | inactive | inactive | inactive | inactive | inactive | inactive | inactive | inactive | 3.31% |  |  | 
5 | O=C1[C@H](CC[C@H](O)c2ccc(F)cc2)[C@@H](c2ccc(O)cc2)N1c1ccc(F)cc1 |  | inactive | inactive | inactive |  |  | inactive | inactive | inactive | inactive | inactive | inactive | inactive | inactive | inactive | inactive | -18.6% and -29.1% | inactive |  | 
6 | COc1ccc(C(Cl)=C(c2ccc(OC)cc2)c2ccc(OC)cc2)cc1 |  | inactive | inactive | inactive |  | inactive | inactive | inactive | inactive | inactive | inactive | inactive | inactive | inactive | inactive |  | -2.4% | inactive |  | 
7 | NC(N)=NN=C(/C=C/c1ccc([N+](=O)[O-])o1)/C=C/c1ccc([N+](=O)[O-])o1 |  | 2.66 µM (active) | 0.376 µM (active) | 0.237 µM (active) |  | 0.237 µM (active) | 12.6 µM (active) | 6.31 µM (active) |  | 31.6 µM (active) | 22.4 µM (active) |  |  | 15.8 µM (active) | 7.08 µM (active) | 2.66 µM (active) |  | 0.841 µM (active) | 6.68 µM (active) | 
8 | O=C(O)Cc1csc(-c2ccc(Cl)cc2)n1 |  | inactive | inactive | inactive |  | inactive | inactive | inactive | inactive | inactive | inactive | inactive | inactive | inactive | inactive | inactive | 1.14% | inactive |  | 
9 | CN1CCN(CCC(=O)N2c3ccccc3Sc3ccc(C(F)(F)F)cc32)CC1 |  | inactive |  |  |  |  |  | 22.4 µM (active) |  |  | inactive |  |  | 15.8 µM (active) |  | inactive |  |  |  | inactive
10 | CCN(CC)CCNc1ccc(CO)c2sc3ccccc3c(=O)c12 |  | 26.6 µM (active) | 10.6 µM (active) | 3.35 µM (active) |  |  |  | 22.4 µM (active) |  |  | inactive | 35.5 µM (active) |  | 35.5 µM (active) | 28.2 µM (active) |  |  | 5.96 µM (active) | 23.7 µM (active) | 
11 | C[N+]12CCC(CC1)C(OC(=O)C(O)(c1ccccc1)c1ccccc1)C2 (stereo not given) |  | inactive | inactive | inactive |  | inactive | inactive |  | inactive | inactive | inactive | inactive | inactive | inactive | inactive | inactive | 0.982% | inactive |  | 
12 | CC(=O)OC[C@H]1O[C@@H](n2ncc(=O)[nH]c2=O)[C@H](OC(C)=O)[C@@H]1OC(C)=O |  | inactive | inactive | inactive |  |  | inactive | inactive |  |  | inactive | inactive | inactive | inactive |  | inactive |  | inactive |  | 
13 | Cc1cc(C)cc(OCC2CNC(=O)O2)c1 (stereo not given) |  | inactive | inactive | inactive |  | inactive | inactive | inactive | inactive | inactive | inactive | inactive | inactive | inactive | inactive | inactive | 0.518% | inactive |  | 

Reference: PubChem BioAssay (NCATS)
